This passage reports growth results from PubChem BioAssay (NCI).

The panel holds about 83,000 compounds, 20% with a hit somewhere; the sample as a whole holds those more often.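 Step 1: grow cells in 96-well plates. Step 2: add test compound at a single concentration. Step 3: incubate 48 h. Step 4: record percent growth.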 Unmarked numbers belong to inactive results. Active and inactive are the calls of the source. Rule for the calls: active = growth percent below 10; inactive = the rest.

Holding throughout (assay): NCI-60 one-dose screen, 48 h (100 = growth as untreated, 0 = no growth, -100 = all killed)
What all share (conditions): 10 µM unless noted

For assay [1], the system named is NCI-H23 lung.
In assay [2] the test system is NCI-H226 lung.
Assay [3] concerns NCI-H322M lung.
Assay [4] relates to HOP-62 NSCLC.
Assay [5] deals with NCI-H460 lung.
Assay [6] has as its system HOP-92 NSCLC.
Assay [7] deals with NCI-H522 lung.
The test system of assay [8] is A549/ATCC NSCLC.
The subject of assay [9] is 786-0 renal.
Assay [10] relates to COLO 205 colon.
The subject of assay [11] is DU-145 prostate.
The subject of assay [12] is K-562 leukemia.
Assay [13] relates to MALME-3M melanoma.
In assay [14] the test system is MDA-MB-231 breast.
In assay [15] the test system is SF-268 CNS.
Assay [16] has as its system SF-295 CNS.
The test system of assay [17] is SF-539 CNS.
Assay [18] relates to UACC-257 melanoma.
Assay [19] has as its system M14 melanoma.
The subject of assay [20] is RXF 393 renal.

For `COc1c(Cl)cc(Cl)c2ccc(C=C3C(=O)N(C)C(=O)N(C)C3=O)nc12`, the growth is 104% in assay [1]; 100% in assay [2]; 106% in assay [3]; 37.3% in assay [4]; 96.8% in assay [5]; 119% in assay [6]. For the same compound, the growth in [7] was 92.2%; in assay [8], 111%; in assay [9] it was 53.7%; in assay [10] it was 110%; in assay [11], 108%; in assay [12], 100%. The growth in assay [13] is 107%; in [14], 107%; in assay [15], 97.3%; in assay [16] it was 80.3%; in assay [17], 98.6%; in assay [18], 106%.
`COc1ccc(-c2cnnc3c(-c4cccc(C(F)(F)F)c4)cnn23)cc1`: the growth in assay [1] is 70.4%; in [2], 60.9%; in assay [3], 45.7%; in assay [4], 3.24% (active); in assay [5] it was 36%; in assay [6] it was 52.7%. Further, the growth in [7] is 27.5%; in [8], 63.5%; in assay [9], 7.61% (active); in [10], 135%; in assay [11], 57.8%; in assay [12] it was 86.3%. Also, the growth in assay [13] is 24.1%; in assay [14], 72.9%; in assay [15], 30.1%; in [16], -5.8% (active); in [17], 15.9%; in assay [18], 44%. Moreover, the growth in assay [19] is 78.7%.
`COc1ccc(/C=C\c2nc3ccccc3s2)cc1OP(=O)(O)O`: the growth was 43.4% in [1]; 66.3% in assay [2]; 59.8% in assay [3]; 49.3% in assay [4]; 20.7% in assay [5]; 90.2% in [6]. Further, the growth is 12.5% in assay [7]; 42.3% in assay [8]; 64.7% in [9]; 112% in assay [10]; 29.1% in [11]; 10.4% in [12]. The growth is 71.3% in assay [13]; 49.2% in [14]; 2.73% (active) in [20]; 60.2% in [15]; 40.8% in [16]; -10.2% (active) in [17]. Also, the results for the growth in assay [18] and in assay [19] were 83.1% and 25.5%, respectively.
`C[C@H]1[C@H](C)CC[C@]2(CO)CC[C@]3(C)C(=CC[C@@H]4[C@@]5(C)CCCNC(C)(C)[C@@H]5CC[C@]43C)[C@H]12`: the growth in [1] was 36.1%; in assay [2], -99% (active); in assay [3], -17.9% (active); in assay [4] it was -23.1% (active); in assay [5] it was -83.3% (active); in assay [6] it was -5.92% (active). The growth in assay [7] is -77.8% (active); in [8], 12%; in [9] it was -81% (active); in assay [10], -78.3% (active); in [11], -17.4% (active); in [12] it was -49.1% (active). Also, the growth in [13] is -71.9% (active); in assay [14], -54.8% (active); in [20], -27.9% (active); in assay [15] it was 5.71% (active); in [16], -64.6% (active); in [17] it was -36.5% (active). Also, the growth in [18] is -36.9% (active); in assay [19], -73.2% (active).
Regarding `Cc1cc(C(=O)Nc2ncnc3nc[nH]c23)no1`, the growth in assay [1] was 101%; in assay [2], 92.3%; in assay [3], 90.6%; in assay [4], 92.6%; in assay [5] it was 106%; in [6] it was 102%. Besides, the growth in assay [7] was 94.3%; in assay [8] it was 100%; in [9] it was 103%; in assay [10], 104%; in assay [11], 108%; in assay [12], 87%. For the same compound, the growth in assay [13] was 105%; in assay [14] it was 105%; in assay [20] it was 107%; in [15] it was 99.7%; in [16], 99.3%; in [17], 96.9%. The growth in assay [18] is 112%; in assay [19], 99%.
On to `CCCc1cc2c(cc1Br)OCO2`, for which the growth in [1] was 96.2%; in [2] it was 106%; in assay [3], 108%; in assay [4], 84%; in assay [5] it was 106%; in assay [6] it was 86.9%. The growth in assay [7] was 87.9%; in assay [8] it was 80.7%; in assay [9], 89.3%; in [10], 109%; in [11], 111%; in assay [12], 121%. Besides, the growth was 117% in [13]; 113% in assay [14]; 106% in [15]; 96.5% in [16]; 98.8% in [17]; 91.5% in [18].
In the case of `C[C@]12C[C@H]1CC[C@]1(C)[C@@H]2CC[C@@]23C[C@H](CC[C@H]21)[C@@](O)(CO)C3`, the growth is 98.5% in [1]; 96.8% in assay [2]; 94.2% in [3]; 109% in assay [4]; 94.3% in [5]; 92.9% in [6]. For the same compound, the growth was 87% in assay [7]; 99.6% in [8]; -80.1% (active) in assay [9]; 109% in assay [10]; 104% in assay [11]; 66.7% in assay [12]. Also, the growth is 98.7% in [13]; 93.1% in assay [14]; 103% in assay [15]; 113% in assay [16]; 93% in [17]; 100% in assay [18].
For the compound `c1ccc(C2CC(c3cccc(Nc4ccncc4)c3)=NN2c2ccccc2)cc1` (configuration not stated), the growth is 85.8% in assay [1]; 96.1% in assay [2]; 82.5% in assay [3]; 71.1% in assay [4]; -41.9% (active) in assay [5]; 55.5% in assay [6]. Further, the growth was 89.1% in [7]; 50.9% in assay [8]; 68.4% in assay [9]; -58% (active) in assay [10]; 67.7% in [11]; 0.756% (active) in [12]. Also, the growth in assay [13] is -12.1% (active); in assay [14], 75.3%; in assay [15] it was 86.6%; in assay [16], 78.6%; in assay [17], 78.1%; in assay [18] it was 34%. Besides, in assay [19], the growth is -57.4% (active).
